Data on 8 compounds can be found in PubChem BioAssay (EPA / NIEHS).

Molecules are shown by their SMILES. Activity calls are given as the source filed them. The calls were made as follows: active = hit-call score of the fitted dose curve at least 0.9, where 1 is the maximum; inactive = score below 0.9.

A short description of test [1]: ATG_GRE_CIS: Attagene CIS-FACTORIAL HepG2 Assay for human Glucocorticoid Response Elements (GRE) (AID 2282947). The note with it: HepG2 GRE cis-reporter, Attagene multiplex mRNA; actives raise or lower the signal. The essentials: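 Reporter transcripts read by RT-PCR with capillary electrophoresis fluorescence after a 24 h chemical exposure of HepG2 cells transiently transfected with multiple cis-element reporter units. Gain or loss fitted against DMSO.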

The nature of test [2]: ATG_ISRE_CIS: Attagene CIS-FACTORIAL HepG2 Assay for human Interferon Regulatory Factor 1 (IRF1) binding to an Interferon-Stimulated Response Element (ISRE) (AID 2282948). To be noted: HepG2 ISRE cis-reporter (Attagene), mRNA transcription readout; actives raise or lower the signal. The essentials: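 Endogenous transcription factor activity read as reporter transcript abundance via RT-PCR and capillary electrophoresis. HepG2 cells transiently transfected, 24 h chemical exposure. Gain or loss fitted against DMSO baseline.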

A short description of test [3]: ATG_M_32_CIS: Attagene CIS-FACTORIAL HepG2 Assay for M32 Transcription Factor (Internal Marker) (AID 2282949).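 Also: background control marker of the multiplexed CIS panel rather than a real target.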 To be noted: HepG2 Attagene cis-factorial M32 reporter, mRNA; actives raise or lower the signal. Summed up:
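HepG2 transfectants (cis-regulated reporter transcription units) dosed 24 h. Reporter mRNA by RT-PCR plus CE, analysed as gain or loss relative to DMSO.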

Test [4] in a line: ATG_M_06_CIS: Attagene CIS-FACTORIAL HepG2 Assay for M06 Transcription Factor (Internal Marker) (AID 2282950). To be noted: HepG2 Attagene CIS-FACTORIAL M06 internal marker reporter; actives raise or lower the signal. The essentials:
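Steps: transfect HepG2 with multiplexed cis-element reporter constructs; dose chemical 24 h; extract RNA with DNase treatment; reverse-transcribe, PCR-amplify, 6-FAM label, HpaI digest; separate fragments by capillary electrophoresis. Activity fitted both directions versus DMSO.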

The target in test [5] is Hypoxia-inducible factor 1-alpha (Homo sapiens) (UniProt Q16665). Briefly: ATG_HIF1a_CIS: Attagene CIS-FACTORIAL HepG2 Assay for human Hypoxia Inducible Factor 1 (HIF1A) (AID 2282951). To be noted: HepG2 Attagene cis-factorial HIF1a reporter transcription; actives raise or lower the signal. The essentials:
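Transient MRTU transfection of human HepG2 liver cells, 24 h compound treatment, then total RNA isolation, oligo(dT) reverse transcription, PCR amplification, fluorescent labelling and capillary electrophoresis of reporter fragments. Gain or loss relative to DMSO.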

A short description of test [6]: ATG_MRE_CIS: Attagene CIS-FACTORIAL HepG2 Assay for human Metal Responsive Element (MRE) (AID 2282954). To be noted: HepG2 MRE cis-reporter transcription, Attagene multiplex; actives raise or lower the signal. Summed up: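 Endogenous MRE-dependent transcription read as reporter mRNA in transiently transfected human HepG2 cells at 24 h. RNA reverse-transcribed, PCR-amplified, labelled and resolved by capillary electrophoresis; gain or loss relative to DMSO.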

The target in test [7] is Paired box protein Pax-6 (Homo sapiens) (UniProt P26367). Briefly: ATG_Pax6_CIS: Attagene CIS-FACTORIAL HepG2 Assay for human Paired Box 6 (PAX6) (AID 2282956). To be noted: HepG2 CIS-FACTORIAL PAX6 reporter transcription, RNA readout; actives raise or lower the signal. Summed up:
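Read-out is reporter transcript level, measured by RT-PCR with fluorescent primer extension and capillary electrophoresis after 24 h dosing of transfected HepG2 cells. Activity in either direction fitted relative to DMSO control.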

The nature of test [8]: ATG_PXRE_CIS: Attagene CIS-FACTORIAL HepG2 Assay for human Pregnane X Receptor Element (PXRE) (AID 2282957). To be noted: HepG2 Attagene CIS-FACTORIAL PXRE reporter, mRNA; actives raise or lower the signal. The essentials:
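Fluorescent capillary electrophoresis of amplified reporter cDNA gave the signal, collected 24 h after dosing HepG2 cells that held transfected cis-element reporter constructs.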

A short description of test [9]: ATG_PPRE_CIS: Attagene CIS-FACTORIAL HepG2 Assay for human Peroxisome Proliferator-activated Response Element (PPRE) (AID 2282958). To be noted: HepG2 PPRE cis-element reporter, Attagene transcription factor profiling; actives raise or lower the signal. Summed up:
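HepG2, transient MRTU transfection (cis promoter elements, endogenous TFs). 24 h dosing. RNA → oligo(dT) RT → PCR → 6-FAM primer extension → HpaI digest → CE. Bidirectional fit vs DMSO.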

A short description of test [10]: ATG_RORE_CIS: Attagene CIS-FACTORIAL HepG2 Assay for human RAR-related Orphan Receptor Element (RORE) (AID 2282959). To be noted: HepG2 Attagene cis-factorial RORE reporter, mRNA; actives raise or lower the signal. The essentials:
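Transient MRTU transfection of human HepG2 liver cells (FuGene 6); 24 h compound exposure; TriZol RNA, oligo(dT) RT, PCR, FAM labeling, HpaI cut, CE fragment analysis. DMSO = negative control/baseline.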

Test [11] can be described thus: ATG_Sox_CIS: Attagene CIS-FACTORIAL HepG2 Assay for human SRY-box transcription factor (SOX) (AID 2282960). To be noted: HepG2 Attagene cis-factorial SOX reporter, mRNA; actives raise or lower the signal. The essentials:
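Endogenous factor activity in human liver HepG2 cells carrying transfected cis-regulated reporter units. RNA taken 24 h post-dose, reverse-transcribed, PCR-amplified and sized by capillary electrophoresis. Gain or loss of signal fitted relative to DMSO.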

Test [12] deals with Transcription factor Sp1 (Homo sapiens) (UniProt P08047). Briefly: ATG_Sp1_CIS: Attagene CIS-FACTORIAL HepG2 Assay for human Specificity Protein 1 (Sp1) (AID 2282961). The note with it: HepG2 Sp1 cis-reporter transcription, actives raise or lower the signal. The essentials: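 Transient MRTU-transfected HepG2, 24 h compound exposure. Total RNA → oligo(dT) RT → PCR of reporter → 6-FAM primer extension → HpaI digest → CE. Endpoint fitted both directions vs DMSO.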

The nature of test [13]: ATG_SREBP_CIS: Attagene CIS-FACTORIAL HepG2 Assay for human Sterol Regulatory Element Binding (SREBP) (AID 2282962). The note with it: HepG2 Attagene cis-factorial SREBP reporter, mRNA; actives raise or lower the signal. The essentials:
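Endogenous SREBP activity read as cis-element-driven reporter transcript in transiently transfected HepG2, 24 h post-dosing; quantified via RT-PCR plus capillary electrophoresis of fluorescent fragments. Gain or loss of signal fitted relative to DMSO baseline.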

The target of test [14] is Signal transducer and activator of transcription 3 (Homo sapiens) (UniProt P40763). Description: ATG_STAT3_CIS: Attagene CIS-FACTORIAL HepG2 Assay for human Signal Transducer and Activator of Transcription 3 (STAT3) (AID 2282963). To be noted: HepG2, Attagene cis-factorial STAT3 reporter transcription; actives raise or lower the signal. Summed up: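 Readout is reporter transcript quantified by RT-PCR and capillary electrophoresis, with 6-FAM primer extension and HpaI digestion. Total RNA is taken 24 h after dosing transiently transfected HepG2 carrying cis-regulated reporter units. Bidirectional fit against DMSO.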

Test [15] can be described thus: ATG_TCF_b_cat_CIS: Attagene CIS-FACTORIAL HepG2 Assay for human T-Cell-Factor with beta-catenin (TCF/b-cat) (AID 2282965). The note with it: HepG2 TCF/beta-catenin cis-reporter transcription, actives raise or lower the signal. Summed up: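 Endogenous transcription factor activity is captured through cis-promoter reporter constructs transiently introduced into human HepG2 liver cells. Induced reporter mRNA is measured after 24 h and fitted bidirectionally relative to DMSO.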

A short description of test [16]: ATG_TAL_CIS: Attagene CIS-FACTORIAL HepG2 Assay for human TAL Basal Promoter (AID 2282966).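 Also: background control endpoint measuring basal TAL promoter reporter mRNA not a specific factor.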 The note with it: HepG2 Attagene cis-factorial TAL promoter reporter; actives raise or lower the signal. Summed up:
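Transiently transfected HepG2 (cis-regulated reporter units), 24 h treatment, mRNA read by fluorescent CE after RT-PCR; bidirectional fit, DMSO baseline.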

In test [17] the target is Heat shock factor protein 1 (Homo sapiens) (UniProt Q00613). Briefly: ATG_HSE_CIS: Attagene CIS-FACTORIAL HepG2 Assay for human Heat Shock Transcription Factor 1 (HSE) (AID 2282953). To be noted: HepG2 HSE cis-reporter, Attagene RNA transcription; actives raise or lower the signal. Summed up: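 Cells were transfected with cis-element-driven reporter constructs, dosed for 24 h, then total RNA was reverse-transcribed and reporter cDNA amplified, FAM-labelled and digested with HpaI. Fragments were resolved by capillary electrophoresis; gain or loss was fitted against DMSO.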

Test [18] in a line: ATG_PBREM_CIS: Attagene CIS-FACTORIAL HepG2 Assay for human Phenobarbital-responsive Enhancer Module (PBREM) (AID 2282955). The note with it: HepG2 PBREM cis-reporter, Attagene multiplexed transcription; actives raise or lower the signal. The essentials: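 Endogenous transcription factors in human liver HepG2 cells drive a PBREM cis-element reporter, whose transcript level after 24 h treatment is quantified by RT-PCR with capillary electrophoresis; activity fitted in both directions against DMSO.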

The nature of test [19]: ATG_TA_CIS: Attagene CIS-FACTORIAL HepG2 Assay for human TA Basal Promoter (AID 2282964). The note with it: HepG2 Attagene CIS-factorial TA basal promoter reporter; actives raise or lower the signal. The essentials: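 Steps: transfect HepG2 with MRTUs; dose 24 h; isolate RNA, DNase-treat, reverse-transcribe; PCR and FAM-label reporter cDNA; digest with HpaI 2h at 37 C; run capillary electrophoresis. Activity fitted both directions against DMSO.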

Test [20] has as its target Hepatocyte nuclear factor 6 (Homo sapiens) (UniProt Q9UBC0). Description: ATG_HNF6_CIS: Attagene CIS-FACTORIAL HepG2 Assay for human Hepatocyte Nuclear Factor 6 (HNF6) (AID 2282952). The note with it: HepG2 Attagene cis-factorial HNF6 reporter transcription; actives raise or lower the signal. Summed up:
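Activity values derive from bidirectional fitting against DMSO of reporter mRNA levels, measured by capillary electrophoresis of labelled RT-PCR products from HepG2 cells exposed 24 h.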

Chain of Signal transducer and activator of transcription 3 (Homo sapiens) (P40763 whole entry, looked up): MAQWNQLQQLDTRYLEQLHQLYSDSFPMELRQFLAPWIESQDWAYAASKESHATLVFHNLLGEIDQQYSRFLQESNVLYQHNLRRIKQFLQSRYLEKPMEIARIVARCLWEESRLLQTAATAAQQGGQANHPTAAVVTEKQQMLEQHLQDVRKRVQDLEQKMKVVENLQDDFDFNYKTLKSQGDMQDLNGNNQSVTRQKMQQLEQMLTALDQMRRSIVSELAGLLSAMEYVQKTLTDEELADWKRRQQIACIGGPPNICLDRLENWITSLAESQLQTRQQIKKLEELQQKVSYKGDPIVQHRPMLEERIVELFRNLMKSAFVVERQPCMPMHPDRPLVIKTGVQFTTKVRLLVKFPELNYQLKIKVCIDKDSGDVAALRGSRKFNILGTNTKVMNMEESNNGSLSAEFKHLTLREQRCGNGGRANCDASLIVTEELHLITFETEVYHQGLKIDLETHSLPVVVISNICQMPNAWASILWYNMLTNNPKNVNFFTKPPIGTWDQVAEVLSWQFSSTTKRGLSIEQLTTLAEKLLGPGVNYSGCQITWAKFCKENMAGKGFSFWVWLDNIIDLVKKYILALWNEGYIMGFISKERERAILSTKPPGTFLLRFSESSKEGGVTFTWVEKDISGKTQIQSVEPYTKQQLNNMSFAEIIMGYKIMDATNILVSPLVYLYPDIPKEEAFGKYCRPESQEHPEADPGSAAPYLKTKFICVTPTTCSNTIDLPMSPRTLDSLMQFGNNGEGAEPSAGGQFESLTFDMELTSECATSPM
Chain of Hypoxia-inducible factor 1-alpha (Homo sapiens) (Q16665 whole entry, looked up, the tested form may be a part): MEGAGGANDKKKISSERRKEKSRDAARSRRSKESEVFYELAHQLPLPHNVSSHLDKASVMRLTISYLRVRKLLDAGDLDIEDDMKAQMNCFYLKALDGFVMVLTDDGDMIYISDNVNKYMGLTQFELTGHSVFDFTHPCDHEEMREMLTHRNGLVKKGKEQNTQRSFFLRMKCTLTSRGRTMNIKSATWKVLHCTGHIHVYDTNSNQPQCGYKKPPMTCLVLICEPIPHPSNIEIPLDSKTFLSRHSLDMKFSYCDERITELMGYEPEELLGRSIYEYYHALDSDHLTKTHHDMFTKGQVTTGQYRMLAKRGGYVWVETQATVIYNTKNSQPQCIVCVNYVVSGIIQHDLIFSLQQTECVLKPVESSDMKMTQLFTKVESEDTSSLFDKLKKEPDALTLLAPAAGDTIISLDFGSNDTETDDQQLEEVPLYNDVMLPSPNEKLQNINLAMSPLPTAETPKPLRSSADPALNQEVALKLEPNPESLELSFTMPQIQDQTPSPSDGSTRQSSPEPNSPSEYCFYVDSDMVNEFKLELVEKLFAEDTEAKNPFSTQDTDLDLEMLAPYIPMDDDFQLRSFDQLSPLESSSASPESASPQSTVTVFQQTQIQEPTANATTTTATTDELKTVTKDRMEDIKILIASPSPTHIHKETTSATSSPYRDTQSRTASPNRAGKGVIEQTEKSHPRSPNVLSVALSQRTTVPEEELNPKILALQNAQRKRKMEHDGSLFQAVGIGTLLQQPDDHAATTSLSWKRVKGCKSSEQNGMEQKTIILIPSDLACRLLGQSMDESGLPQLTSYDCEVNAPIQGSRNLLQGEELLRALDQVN
Chain of Paired box protein Pax-6 (Homo sapiens) (P26367 whole entry, looked up): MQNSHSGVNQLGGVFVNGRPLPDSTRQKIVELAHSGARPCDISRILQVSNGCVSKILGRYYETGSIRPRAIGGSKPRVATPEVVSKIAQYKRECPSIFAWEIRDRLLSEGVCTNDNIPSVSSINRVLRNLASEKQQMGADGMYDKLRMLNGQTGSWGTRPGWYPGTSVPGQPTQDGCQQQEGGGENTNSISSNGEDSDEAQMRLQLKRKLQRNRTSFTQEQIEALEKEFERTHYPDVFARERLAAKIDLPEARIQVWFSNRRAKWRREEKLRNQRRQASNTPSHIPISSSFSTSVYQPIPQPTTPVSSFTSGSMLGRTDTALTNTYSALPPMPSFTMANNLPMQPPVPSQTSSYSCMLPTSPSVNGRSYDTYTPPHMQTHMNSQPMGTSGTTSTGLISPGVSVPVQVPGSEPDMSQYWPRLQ
Chain of Transcription factor Sp1 (Homo sapiens) (P08047 whole entry, looked up): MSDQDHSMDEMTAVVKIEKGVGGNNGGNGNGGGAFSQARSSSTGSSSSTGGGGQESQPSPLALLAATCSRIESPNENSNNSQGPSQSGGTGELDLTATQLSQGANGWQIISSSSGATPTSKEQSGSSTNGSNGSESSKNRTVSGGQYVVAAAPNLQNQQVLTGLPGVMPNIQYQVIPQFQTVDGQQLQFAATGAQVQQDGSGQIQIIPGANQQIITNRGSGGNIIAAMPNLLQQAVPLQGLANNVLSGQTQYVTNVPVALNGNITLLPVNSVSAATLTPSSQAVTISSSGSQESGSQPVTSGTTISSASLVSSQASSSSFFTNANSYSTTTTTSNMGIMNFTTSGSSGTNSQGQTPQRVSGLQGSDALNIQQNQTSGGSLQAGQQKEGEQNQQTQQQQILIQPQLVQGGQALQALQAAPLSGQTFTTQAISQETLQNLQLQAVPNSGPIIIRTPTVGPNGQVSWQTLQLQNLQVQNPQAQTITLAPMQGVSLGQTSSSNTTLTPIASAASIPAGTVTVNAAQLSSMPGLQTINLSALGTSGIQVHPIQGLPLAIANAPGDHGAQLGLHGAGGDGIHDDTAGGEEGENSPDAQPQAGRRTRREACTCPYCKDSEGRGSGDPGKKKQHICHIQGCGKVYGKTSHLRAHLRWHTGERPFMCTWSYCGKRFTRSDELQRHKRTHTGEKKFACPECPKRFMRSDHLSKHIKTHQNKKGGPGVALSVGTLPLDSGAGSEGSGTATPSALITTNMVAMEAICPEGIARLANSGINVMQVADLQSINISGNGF
Chain of Heat shock factor protein 1 (Homo sapiens) (Q00613 whole entry, looked up, the tested form may be a part): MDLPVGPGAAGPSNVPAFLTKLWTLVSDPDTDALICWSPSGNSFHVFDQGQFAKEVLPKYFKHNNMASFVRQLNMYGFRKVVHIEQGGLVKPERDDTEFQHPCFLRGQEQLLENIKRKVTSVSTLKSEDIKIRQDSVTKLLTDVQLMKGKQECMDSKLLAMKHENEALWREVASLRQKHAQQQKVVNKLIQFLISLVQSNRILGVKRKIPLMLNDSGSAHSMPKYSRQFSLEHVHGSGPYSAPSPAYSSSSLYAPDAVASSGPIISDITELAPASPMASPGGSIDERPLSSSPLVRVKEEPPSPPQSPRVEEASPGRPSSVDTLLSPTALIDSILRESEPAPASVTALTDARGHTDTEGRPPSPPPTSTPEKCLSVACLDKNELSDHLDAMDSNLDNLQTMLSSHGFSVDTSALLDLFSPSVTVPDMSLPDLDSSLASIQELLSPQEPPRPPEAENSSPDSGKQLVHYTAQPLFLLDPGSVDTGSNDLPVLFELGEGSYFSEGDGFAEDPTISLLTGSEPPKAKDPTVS
Chain of Hepatocyte nuclear factor 6 (Homo sapiens) (Q9UBC0 whole entry, looked up): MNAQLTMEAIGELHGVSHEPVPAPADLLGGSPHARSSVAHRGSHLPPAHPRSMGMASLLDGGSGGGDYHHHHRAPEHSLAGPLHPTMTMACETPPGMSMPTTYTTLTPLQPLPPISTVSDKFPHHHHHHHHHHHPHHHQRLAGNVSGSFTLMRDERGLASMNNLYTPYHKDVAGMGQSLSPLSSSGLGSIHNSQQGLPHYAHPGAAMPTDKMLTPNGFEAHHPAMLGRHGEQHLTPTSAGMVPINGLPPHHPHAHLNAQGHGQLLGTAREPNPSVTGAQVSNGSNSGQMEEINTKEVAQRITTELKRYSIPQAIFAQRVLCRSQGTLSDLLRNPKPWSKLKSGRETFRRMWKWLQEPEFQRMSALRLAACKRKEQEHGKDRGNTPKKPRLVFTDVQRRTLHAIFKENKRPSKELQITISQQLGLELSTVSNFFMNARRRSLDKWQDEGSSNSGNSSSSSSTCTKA

As a reminder, the AC50 is the concentration at which the activity in the assay is half-maximal. Regarding `CC(C)CCCCCCOC(=O)C1CCCCC1C(=O)OCCCCCCC(C)C` (centres undefined), the call in [1], in [2], in test [3], in test [4], in [5] and in test [6] was inactive. Besides, the compound was classed as inactive in test [7], in [9], in test [10], in test [11], in test [12] and in [13]. The compound was classed as inactive in [14], in test [15] and in test [16]. In [8], the AC50 was 1.17 µM (active).

For `NCC(F)(F)C(F)(F)C(F)(F)C(F)(F)F`, the compound was classed as inactive in test [1], in [2], in test [3], in test [4], in test [5] and in test [17]. Also, the result in test [6], in test [18], in test [7], in [8], in test [9] and in [10] was inactive. Also, the compound was classed as inactive in test [11], in test [12], in [13], in test [14], in test [19] and in test [15]. Further, the compound was called inactive in [16].

Turning to `OC[C@H]1O[C@@](CO)(O[C@H]2O[C@H](CO)[C@@H](O)[C@H](O)[C@H]2O)[C@@H](O)[C@@H]1O`, the outcome in test [2], in test [3], in test [4], in test [5], in test [6] and in test [18] was inactive. Moreover, the compound was classed as inactive in test [7], in test [8], in test [9], in test [10], in [11] and in test [12]. Further, the outcome in [13], in [14], in test [15] and in test [16] was inactive.

Consider `CCCCCCCCCCCCCCCCOS(=O)(=O)O`, for which the AC50 in test [2] was 22.8 µM (active); in [6], 25.4 µM (active); in test [15], 25.7 µM (active). For the same compound, the compound was classed as inactive in [3], in test [4], in test [5], in test [17], in test [18] and in test [8]. For the same compound, the call in [10], in test [11], in test [12], in [13], in test [14] and in [16] was inactive.

As to `COc1cc2c(c(OC)c1OC)-c1ccc(OC)c(=O)cc1[C@@H](NC(C)=O)CC2`, the outcome in test [1], in [2], in test [3], in test [4], in test [6] and in test [8] was inactive. For the same compound, the compound was called inactive in test [10], in test [11], in test [12], in test [13], in [14] and in test [19]. The compound was called inactive in [16]. Further, the half-maximal activity concentration (AC50) was 0.619 µM (active) in test [5] and 0.348 µM (active) in [15].

As to `NC(N)=O`, the call in test [2], in [3], in test [4], in test [5], in [6] and in test [18] was inactive. For the same compound, the result in test [8], in test [9], in test [10], in test [11], in test [12] and in test [13] was inactive. For the same compound, the call in [14], in test [15] and in [16] was inactive.

In the case of `Cn1c(=O)c2[nH]cnc2n(C)c1=O`, the compound was called inactive in test [2], in test [3], in [4], in test [6], in test [7] and in [8]. Further, the call in test [9], in test [10], in test [11], in test [12], in [13] and in [14] was inactive. Further, the compound was called inactive in test [19] and in test [16]. For the same compound, the half-maximal activity concentration (AC50) in [15] is 100 µM (active).

On to `CCCCCCCCCC`, for which the compound was called inactive in test [2], in test [3], in test [4], in test [5], in [20] and in test [17]. The compound was classed as inactive in [6], in [7], in [8], in test [9], in [10] and in test [11]. The result in test [12], in [13], in [14], in test [19], in test [15] and in test [16] was inactive.
